Experimental data reported in PubChem BioAssay (NCI).
About 83,000 compounds went through this panel and 20% of them were active in at least one assay; those are over-represented in the sample as a whole.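 48-hour exposure, single concentration, 96-well plates; percent growth endpoint where 0 means no net growth. Active: below 10.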 The source made the active and inactive calls.

What was measured:
Assay in all cases: NCI-60 one-dose screen, 48 h (100 = growth as untreated, 0 = no growth, -100 = all killed)
HCT-15 colon = tested on: HCT-15 colon
HT29 colon = tested on: HT29 colon
SNB-75 CNS = tested on: SNB-75 CNS
SNB-19 CNS = tested on: SNB-19 CNS
U251 CNS = tested on: U251 CNS
PC-3 prostate = tested on: PC-3 prostate
UACC-62 melanoma = tested on: UACC-62 melanoma
LOX IMVI melanoma = tested on: LOX IMVI melanoma
SK-MEL-28 melanoma = tested on: SK-MEL-28 melanoma
SK-MEL-2 melanoma = tested on: SK-MEL-2 melanoma
EKVX NSCLC = tested on: EKVX NSCLC
UO-31 renal = tested on: UO-31 renal
TK-10 renal = tested on: TK-10 renal
ACHN renal = tested on: ACHN renal
CAKI-1 renal = tested on: CAKI-1 renal
A498 renal = tested on: A498 renal
CCRF-CEM leukemia = tested on: CCRF-CEM leukemia
MOLT-4 leukemia = tested on: MOLT-4 leukemia

Measured: growth

COc1cccc2c1C(=O)c1c(O)c3c(c(O)c1C2=O)C[C@@](O)(C(=O)CO)C[C@@H]3OC1CC(N)C(O)C(C)O1 (stereo not given in full)
inactive: HCT-15 colon; 0.0025 µM 99.2% | HCT-15 colon; 1 µM 81.9% | HCT-15 colon; 2.5 µM 70.2% | HCT-15 colon; 10 µM 15.2% | HT29 colon; 0.0025 µM 93.2% | HT29 colon; 1 µM 40.7% | HT29 colon; 2.5 µM 55% | SNB-75 CNS; 0.0025 µM 98% | SNB-75 CNS; 1 µM 33% | SNB-19 CNS; 0.0025 µM 92.5% | SNB-19 CNS; 1 µM 21.1% | SNB-19 CNS; 2.5 µM 35.6% | U251 CNS; 0.0025 µM 83.6% | U251 CNS; 2.5 µM 16.4% | PC-3 prostate; 0.0025 µM 100% | PC-3 prostate; 1 µM 54.7% | UACC-62 melanoma; 0.0025 µM 97.5% | UACC-62 melanoma; 1 µM 14.8% | LOX IMVI melanoma; 0.0025 µM 81.7% | SK-MEL-28 melanoma; 0.0025 µM 93.7% | SK-MEL-28 melanoma; 1 µM 65.7% | SK-MEL-28 melanoma; 2.5 µM 70.7% | SK-MEL-2 melanoma; 0.0025 µM 112% | SK-MEL-2 melanoma; 1 µM 31.3% | SK-MEL-2 melanoma; 2.5 µM 75.1% | EKVX NSCLC; 0.0025 µM 102% | EKVX NSCLC; 1 µM 65.8% | EKVX NSCLC; 2.5 µM 88.8% | EKVX NSCLC; 10 µM 24.6% | UO-31 renal; 0.0025 µM 87.1% | UO-31 renal; 1 µM 61.3% | UO-31 renal; 2.5 µM 67.3% | TK-10 renal; 1 µM 63.3% | TK-10 renal; 2.5 µM 57.7% | TK-10 renal; 10 µM 25.4% | ACHN renal; 0.0025 µM 102% | ACHN renal; 1 µM 19.6% | ACHN renal; 2.5 µM 35.6% | CAKI-1 renal; 1 µM 45% | CAKI-1 renal; 2.5 µM 17.6% | A498 renal; 0.0025 µM 93.5% | A498 renal; 1 µM 76.5% | A498 renal; 2.5 µM 52.6% | CCRF-CEM leukemia; 0.0025 µM 104% | CCRF-CEM leukemia; 1 µM 26.8% | CCRF-CEM leukemia; 2.5 µM 53.3% | MOLT-4 leukemia; 0.0025 µM 94.5%
active: HT29 colon; 10 µM 4.69% | SNB-75 CNS; 2.5 µM 7.99% | SNB-75 CNS; 10 µM -61.7% | SNB-19 CNS; 10 µM -0.904% | U251 CNS; 10 µM 9.22% | PC-3 prostate; 10 µM 1.27% | UACC-62 melanoma; 10 µM -60% | LOX IMVI melanoma; 1 µM 8.33% | LOX IMVI melanoma; 10 µM 5.68% | SK-MEL-28 melanoma; 10 µM -17% | SK-MEL-2 melanoma; 10 µM -28.5% | UO-31 renal; 10 µM 4.05% | ACHN renal; 10 µM -13.8% | CAKI-1 renal; 10 µM -28.9% | CCRF-CEM leukemia; 10 µM -11.8% | MOLT-4 leukemia; 1 µM 5.51% | MOLT-4 leukemia; 2.5 µM -21.6% | MOLT-4 leukemia; 10 µM -12%
